According to PubChem BioAssay (Tox21):
Results filed as inconclusive are left out. Calls of active or inactive are those of the source. Unless noted, the call rests on the fitted dose curve.

Legend:
[1] = Nuclear factor erythroid 2-related factor 2/antioxidant responsive element (Nrf2/ARE) small molecule agonists: qHTS cell viability counter screen in human keratinocytes (AID 1919968; active means well fitted curve in the direction sought with a large enough effect in the repeat runs; an effect the other way counts as inactive or inconclusive; further: nearly all actives have a fitted effect of over 55% in size; further: potency means the concentration at half of the fitted maximal effect)
Outline: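 Cells of the KeratinoSens line were plated at 1,500 per well and left for 5 h before compound transfer from DMSO stocks. After a 23 h incubation (37 C, 5% CO2), CellTiter-Fluor was added. Signal was taken as fluorescence intensity 1 h later.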

[2] = Nuclear factor erythroid 2-related factor 2/antioxidant responsive element (Nrf2/ARE) small molecule agonists: luciferase reporter gene qHTS assay in human keratinocytes (AID 1919969); further: nearly all actives have a fitted effect of over 35% in size; further: potency means the concentration at half of the fitted maximal effect
[3] = molecular target: Gonadotropin-releasing hormone receptor (Homo sapiens) (UniProt P30968); experiment: Human gonadotropin-releasing hormone receptor (GnRHR) small molecule agonists, calcium flux assay in GnRHR-HEK293 cells (AID 1920063); further: nearly all actives have a fitted effect of over 35% in size
Gonadotropin-releasing hormone receptor (Homo sapiens), sequence (P30968 whole entry, looked up): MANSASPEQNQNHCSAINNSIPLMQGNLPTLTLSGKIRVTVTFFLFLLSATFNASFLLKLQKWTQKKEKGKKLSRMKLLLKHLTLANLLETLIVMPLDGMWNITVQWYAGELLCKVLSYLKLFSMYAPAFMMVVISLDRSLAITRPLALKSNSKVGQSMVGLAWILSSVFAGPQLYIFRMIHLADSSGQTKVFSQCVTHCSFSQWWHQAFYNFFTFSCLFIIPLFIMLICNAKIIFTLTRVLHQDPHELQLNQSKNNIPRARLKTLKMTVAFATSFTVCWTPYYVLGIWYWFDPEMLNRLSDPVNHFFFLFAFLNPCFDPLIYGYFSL
Outline: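 Compounds dissolved in DMSO are pin-transferred onto dye-loaded GnRHR-HEK293 cells, which were seeded 18 h before at 37 C/5% CO2. Calcium signal is read as fluorescence intensity at 1 s intervals for 3 min.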

[4] = molecular target: KiSS-1 receptor (Homo sapiens) (UniProt Q969F8); experiment: Human kisspeptin (KISS1R) small molecule agonists, calcium flux assay in KISS1R-HEK293 cells (AID 1920064; active means well fitted curve in the direction sought with a large enough effect in the repeat runs; an effect the other way counts as inactive or inconclusive)
KiSS-1 receptor (Homo sapiens), sequence (Q969F8 whole entry, looked up): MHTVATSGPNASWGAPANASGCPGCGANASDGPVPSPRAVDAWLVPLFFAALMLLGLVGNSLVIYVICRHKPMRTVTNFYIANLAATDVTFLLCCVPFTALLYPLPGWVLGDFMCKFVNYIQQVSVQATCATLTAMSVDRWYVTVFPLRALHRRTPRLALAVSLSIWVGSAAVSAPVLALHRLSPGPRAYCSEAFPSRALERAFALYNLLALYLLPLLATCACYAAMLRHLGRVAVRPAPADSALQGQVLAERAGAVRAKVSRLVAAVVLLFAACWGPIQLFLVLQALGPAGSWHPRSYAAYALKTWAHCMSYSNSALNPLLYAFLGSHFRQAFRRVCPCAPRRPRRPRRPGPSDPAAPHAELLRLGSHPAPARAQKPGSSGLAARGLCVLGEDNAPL
Outline: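 Cell line: HEK293, stable human KISS1R. Dye loading 1 h at 37 C after 18 h culture. Read: kinetic fluorescence, 480/540 nm, 3 min at 1 s intervals.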

[5] = G protein-coupled receptor (GPCR) small molecule agonists, calcium flux assay: HEK293 wild type cell line counter screen (AID 1920065)
Outline: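 Tox21 10K compounds, 15 concentrations each in triplicate, pin-transferred in DMSO onto dye-loaded cells; kinetic read at 480/540 nm for 3 min, 1 s intervals.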

[6] = p53 small molecule agonists, cell-based qHTS assay with human liver microsomes: qHTS cell viability counter screen (AID 1963579); further: nearly all actives have a fitted effect of over 45% in size
Outline: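 Luminescent CellTiter-Glo read-out, 30 min at room temperature, gauged cytotoxicity in p53RE-bla cells exposed 16 h at 37 C to DMSO-dissolved compounds with metabolic activation by human liver microsomes and NADPH, each 0.5 mg/mL final.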

[7] = p53 small molecule agonists, cell-based qHTS assay: qHTS cell viability counter screen (AID 1963581); further: nearly all actives have a fitted effect of over 45% in size
Outline: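 ATP content measured by luminescence in HCT-116 p53RE-bla cells treated 16 h at 37 C, same wells as the reporter screen.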

[8] = molecular target: 5-hydroxytryptamine receptor 2A (Homo sapiens) (UniProt P28223); experiment: 5-hydroxytryptamine receptor 2A (HTR2A) small molecule antagonists, cell-based qHTS assay (AID 1963586); further: nearly all actives have a fitted effect of over 45% in size
5-hydroxytryptamine receptor 2A (Homo sapiens), sequence (P28223 whole entry, looked up): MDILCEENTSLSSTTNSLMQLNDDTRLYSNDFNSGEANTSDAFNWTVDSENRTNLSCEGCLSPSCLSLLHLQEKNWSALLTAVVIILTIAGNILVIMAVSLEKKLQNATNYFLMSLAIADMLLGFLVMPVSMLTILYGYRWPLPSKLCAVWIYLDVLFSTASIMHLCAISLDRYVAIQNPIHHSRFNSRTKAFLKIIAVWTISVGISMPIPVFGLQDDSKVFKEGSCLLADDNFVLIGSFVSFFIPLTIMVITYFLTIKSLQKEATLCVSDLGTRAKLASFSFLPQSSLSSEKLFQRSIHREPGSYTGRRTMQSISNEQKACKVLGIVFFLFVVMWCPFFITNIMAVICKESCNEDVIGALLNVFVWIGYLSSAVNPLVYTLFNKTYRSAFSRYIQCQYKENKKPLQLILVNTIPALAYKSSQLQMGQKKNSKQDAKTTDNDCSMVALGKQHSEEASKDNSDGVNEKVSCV
Outline: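 CHO cells stably expressing human HTR2A were plated for 18 h at 37 C, then loaded with calcium dye for 1 h. Compounds were preincubated 5 min at room temperature before DOI (4 nM solution) was added. Kinetic fluorescence was read for 3 min.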

[9] = molecular target: 5-hydroxytryptamine receptor 2A (Homo sapiens) (UniProt P28223); experiment: 5-hydroxytryptamine receptor 2A (HTR2A) small molecule agonists, cell-based qHTS assay (AID 1963587); further: nearly all actives have a fitted effect of over 30% in size
Outline: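 HTR2A-CHO cells, plated 18 h at 37 C/5% CO2, dye-loaded 1 h at 37 C; compounds in DMSO added by pin tool (agonist mode). Intracellular calcium flux read as kinetic fluorescence on FDSS over 2 min at 1 s intervals.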

[10] = molecular target: Muscarinic acetylcholine receptor M1 (Homo sapiens) (UniProt P11229); experiment: Cholinergic receptor muscarinic 1 (CHRM1) small molecule antagonists, cell-based qHTS assay (AID 1963588); further: nearly all actives have a fitted effect of over 40% in size
Muscarinic acetylcholine receptor M1 (Homo sapiens), sequence (P11229 whole entry, looked up): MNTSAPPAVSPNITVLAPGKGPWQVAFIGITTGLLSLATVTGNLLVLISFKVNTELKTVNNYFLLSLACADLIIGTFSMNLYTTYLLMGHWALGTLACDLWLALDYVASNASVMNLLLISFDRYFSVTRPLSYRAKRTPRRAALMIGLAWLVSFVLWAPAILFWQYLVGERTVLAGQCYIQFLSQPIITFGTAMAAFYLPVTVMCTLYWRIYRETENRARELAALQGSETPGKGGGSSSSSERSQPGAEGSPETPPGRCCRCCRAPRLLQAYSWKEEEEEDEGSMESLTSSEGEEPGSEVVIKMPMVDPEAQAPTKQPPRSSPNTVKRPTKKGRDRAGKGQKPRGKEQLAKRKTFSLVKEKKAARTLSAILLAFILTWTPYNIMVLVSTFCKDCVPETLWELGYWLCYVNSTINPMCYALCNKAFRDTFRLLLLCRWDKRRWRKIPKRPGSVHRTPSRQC
Outline: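 Compounds were tested at 15 concentrations in three independent runs. Dye-loaded CHRM1-CHO cells were exposed 5 min at room temperature before stimulation by acetylcholine added at 50nM. Intracellular calcium was read kinetically on FDSS for 3 min.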

[11] = molecular target: Muscarinic acetylcholine receptor M1 (Homo sapiens) (UniProt P11229); experiment: Cholinergic receptor muscarinic 1 (CHRM1) small molecule agonists, cell-based qHTS assay (AID 1963589); further: nearly all actives have a fitted effect of over 35% in size
Outline: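 Homogeneous fluorescence calcium flux, agonist mode. Human M1-expressing CHO cells; compound dosed at 15 concentrations, three independent runs; signal sampled every 1 sec.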

[12] = cAMP Responsive Elements (CRE) small molecule agonists, cell-based qHTS assay (AID 1963590)
Outline: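 HEK 293T cells stably bearing CRE-bla were plated at 2,000 cells per well and rested 18 h. Compounds, positive controls or DMSO were added for 3 h at 37 C. LiveBLAzer B/G substrate was then loaded for 2 h at room temperature.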

[13] = molecular target: Beta-2 adrenergic receptor (Homo sapiens) (UniProt P07550); experiment: Adrenergic beta2 receptor (ADRB2) small molecule antagonists, cell-based qHTS assay (AID 1963592); further: series mostly up to about 92 µM; nearly all actives have a fitted effect of over 50% in size
Beta-2 adrenergic receptor (Homo sapiens), sequence (P07550 whole entry, looked up): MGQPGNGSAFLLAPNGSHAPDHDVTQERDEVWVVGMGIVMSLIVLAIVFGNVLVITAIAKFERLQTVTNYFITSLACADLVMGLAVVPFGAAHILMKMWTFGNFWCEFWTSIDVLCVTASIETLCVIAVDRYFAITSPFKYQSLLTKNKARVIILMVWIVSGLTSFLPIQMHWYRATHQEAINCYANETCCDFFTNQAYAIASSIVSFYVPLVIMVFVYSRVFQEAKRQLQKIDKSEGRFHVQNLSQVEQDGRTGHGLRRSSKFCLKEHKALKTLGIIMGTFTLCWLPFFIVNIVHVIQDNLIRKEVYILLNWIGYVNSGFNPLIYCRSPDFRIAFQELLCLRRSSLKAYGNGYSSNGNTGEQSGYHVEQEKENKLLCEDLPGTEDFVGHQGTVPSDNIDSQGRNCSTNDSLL
Outline: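 Assay format: CHO-ADRB2 cells, 18-20hr seeding at 37C/5% CO2, then compound plus 1nM isoproterenol agonist mix for 0.5hr RT. Homogeneous time-resolved fluorescence cAMP detection after 1hr, expressed as 665/615 nm ratio.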

[14] = molecular target: Beta-2 adrenergic receptor (Homo sapiens) (UniProt P07550); experiment: Adrenergic beta2 receptor (ADRB2) small molecule agonists, cell-based qHTS assay (AID 1963593);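 further: CHO cells stably overexpressing human ADRB2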
Outline: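 CHO cells stably over-expressing ADRB2 were plated overnight at 37C, then dosed with compounds plus a stimulation mix containing 100uM IBMX and 25uM Ro-20-1724 for 0.5hr at room temperature. cAMP was measured by HTRF competition, 1hr.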

[15] = molecular target: D(2) dopamine receptor (Homo sapiens) (UniProt P14416); experiment: Dopamine D2 receptor (DRD2) small molecule agonists, cell-based qHTS assay (AID 1963594); further: nearly all actives have a fitted effect of over 35% in size
D(2) dopamine receptor (Homo sapiens), sequence (P14416 whole entry, looked up): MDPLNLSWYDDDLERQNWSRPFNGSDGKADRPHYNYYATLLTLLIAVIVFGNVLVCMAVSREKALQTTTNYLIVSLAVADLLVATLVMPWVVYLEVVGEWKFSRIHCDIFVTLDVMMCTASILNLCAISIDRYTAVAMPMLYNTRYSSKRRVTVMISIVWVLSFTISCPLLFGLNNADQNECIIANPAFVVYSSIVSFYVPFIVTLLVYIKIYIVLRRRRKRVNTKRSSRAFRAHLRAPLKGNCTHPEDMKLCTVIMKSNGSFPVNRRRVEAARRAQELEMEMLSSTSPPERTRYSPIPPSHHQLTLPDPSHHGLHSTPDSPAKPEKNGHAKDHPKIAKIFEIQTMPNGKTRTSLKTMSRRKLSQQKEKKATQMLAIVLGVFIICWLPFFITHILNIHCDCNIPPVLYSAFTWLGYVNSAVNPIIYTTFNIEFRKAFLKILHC
Outline: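 HEK293 cells stably expressing DRD2 were cultured 24 h at 37 C, then given Ro20-1724 (0.1 mM final) and compounds for 10 min at room temperature. NKH477 (200nM) was then added for 30 min. cAMP was read by HTRF.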

[16] = molecular target: D(2) dopamine receptor (Homo sapiens) (UniProt P14416); experiment: Dopamine D2 receptor (DRD2) small molecule antagonists, cell-based qHTS assay (AID 1963595; active means well fitted inhibition curve with a large enough effect in the signal ratio in the repeat runs, with a control signal flat; the % refers to the signal ratio)
Outline: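 Readout: HTRF cAMP, cAMP-d2 competing with cellular cAMP for anti-cAMP cryptate, read after 1 h. Cells: DRD2-HEK293. Conditions: 0.1 mM Ro20-1724, 12 nM quinpirole, 200 nM NKH477, 30 min RT.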

[17] = p53 small molecule agonists, cell-based qHTS assay with rat liver microsomes: qHTS cell viability counter screen (AID 1963580); further: nearly all actives have a fitted effect of over 45% in size; further: potency means the concentration at half of the fitted maximal effect
Outline: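 Counter screen for cytotoxicity under metabolic activation: rat liver microsomes and NADPH, 0.5 mg/mL final each, added with compounds to p53RE-bla HCT-116 cells; 16 h at 37 C, then ATP luminescence read.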

[18] = cAMP Responsive Elements (CRE) small molecule antagonists, cell-based qHTS assay (AID 1963591; active means well fitted inhibition curve with a large enough effect in the signal ratio in the repeat runs, not every such curve was filed as active; the % refers to the signal ratio)
Outline: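 First, CRE-bla HEK293T cells settled 18 h at 37 C. Next, compound and 0.25 uM final NKH477 were applied for 3 h. Last, LiveBLAzer B/G substrate was loaded for 2 h at room temperature.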

[19] = p53 small molecule agonists, cell-based qHTS assay (AID 1963582; active means well fitted activation curve with a large enough effect in the signal ratio in the repeat runs, not every such curve was filed as active; the % refers to the signal ratio)
Outline: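 16 h compound exposure (37 C) of p53 response element–bla cells, preceded by 5 h recovery at 37 C/5% CO2; read-out via LiveBLAzer B/G FRET substrate, 2 h RT, fluorescence intensity.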

Measured: Potency

O=C(NC(=O)c1c(F)cccc1F)Nc1ccc(OC(F)(F)C(F)OC(F)(F)F)c(Cl)c1 (centres undefined)
not listed: [17] | [18] | [19]
inactive: all other assays above

Cc1cc(C(F)(C(F)(F)F)C(F)(F)F)ccc1NC(=O)c1cccc(I)c1C(=O)NC(C)(C)CS(C)(=O)=O
not listed: [7] | [19]
inactive: all other assays above

C=CC(=O)OCC
not listed: [7] | [19]
inactive: all other assays above

Cc1cnc2c(C(=O)O)c(Cl)ccc2c1
not listed: [7] | [9] | [19]
inactive: all other assays above

CCOP(=S)(OCC)SCSP(=S)(OCC)OCC
active: [2] 68.6 µM
not listed: [7] | [8] | [9] | [10] | [12] | [15]
inactive: all other assays above

CC(C)C(Br)C(=O)NC(N)=O (centres undefined)
not listed: [7] | [8] | [9] | [10] | [11] | [14] | [17] | [19]
inactive: all other assays above

CC(C)CC(C)Nc1ccc(Nc2ccccc2)cc1 (centres undefined)
active: [1] 53.5 µM | [2] 23.9 µM | [17] 45 µM
inactive: [3] | [4] | [5] | [6] | [9] | [11]

CCOC(=O)c1cn2nc(OP(=S)(OCC)OCC)cc2nc1C
not listed: [6] | [10] | [12] | [16] | [18]
inactive: all other assays above

Oc1c(Cl)cccc1Cl
not listed: [10] | [17] | [19]
inactive: all other assays above
